# Screening results from PubChem.
# This is a sample that favours compounds with a hit; in the whole collection about 4% have one here.
# PK Bst = alters activity of Bacillus stearothermophilus pyruvate kinase; purified pyruvate kinase, luminescence ATP production; ribose 5-phosphate activator present at AC10; Potency, µM; 51,000 tested, 1.2% active; AID 361; in the data active = potency below about 11 µM; inconclusive = mostly about 12 µM to 25 µM;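 the screen sought inhibitors and activators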
# TSHR agonist = TSH receptor (human) agonism; 73,000 tested, 0.48% active; Potency, µM (doses to about 57.1 µM), most hits filed as activators; HEK293-CNG-TSHR cells (CNG channel as cAMP sensor), membrane potential dye, cAMP; active = well fitted activation curve with a large enough effect in the main read-out, with a control signal flat, not every such curve was filed as active; inconclusive = small, poorly fitted or top-dose-only effect, or a change in a side signal; inactive = no such curve, though single readings can be large or run the other way; reference of the percent scale not stated here;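 note: the control signal comes from parental cells without the receptor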
#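 HEK 293 cells stably expressing TSHR and a cAMP-gated CNG channel; parental CNG-only cells as counterscreen. Cells preloaded 60 min with membrane potential dye plus 100 uM RO 20-1724, then compound 30 min; fluorescence read at 590 nm.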
# HEK293 cAMP cs = raises cAMP in parental HEK293 cells, TSHR agonist counter-screen; parental HEK293 CNG cAMP sensor, membrane potential fluorescence; 73,000 tested, 2.5% active; Potency, µM (highest dose often 57.1 µM), hits mostly activators; active = well fitted activation curve with a large enough effect; inconclusive = small, poorly fitted or top-dose-only effect; inactive = no such curve, though single readings can be large or run the other way; note: nearly all actives have a fitted effect of over 55% in size
#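 Counterscreen for endogenous-receptor signalling: CNG-channel HEK 293 cells report cAMP rise by membrane depolarization. After 60 min dye equilibration with 100 uM RO 20-1724, compounds incubated 30 min before bottom-read fluorescence at 590 nm.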
# GBA mod = alters purified human glucocerebrosidase activity; P04062; purified enzyme, resorufin glucoside fluorescence (screen aimed at inhibitors), 20 min; Potency, µM; 48,000 tested, 1.1% active; AID 360; in the data active = potency below about 15 µM; inconclusive = mostly about 16 µM to 33 µM;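 note: the screen sought inhibitors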
# Target sequence (P04062 whole entry, looked up): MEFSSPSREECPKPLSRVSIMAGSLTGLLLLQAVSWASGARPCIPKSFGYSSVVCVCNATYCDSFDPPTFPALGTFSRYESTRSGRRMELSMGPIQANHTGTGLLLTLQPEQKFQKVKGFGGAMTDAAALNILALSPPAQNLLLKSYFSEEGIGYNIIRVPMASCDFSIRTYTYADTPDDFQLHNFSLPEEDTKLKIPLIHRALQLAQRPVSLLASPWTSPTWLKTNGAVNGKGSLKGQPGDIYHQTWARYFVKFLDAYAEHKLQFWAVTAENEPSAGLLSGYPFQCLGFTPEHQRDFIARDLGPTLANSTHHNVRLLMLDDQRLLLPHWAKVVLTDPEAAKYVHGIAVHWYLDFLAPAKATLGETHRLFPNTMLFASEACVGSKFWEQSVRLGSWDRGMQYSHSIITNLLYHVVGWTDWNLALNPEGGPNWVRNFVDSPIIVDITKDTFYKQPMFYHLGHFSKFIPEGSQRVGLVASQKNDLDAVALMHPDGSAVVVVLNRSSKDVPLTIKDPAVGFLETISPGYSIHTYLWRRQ
#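 Compounds titrated against 0.2 nM normal enzyme, 30 uM resorufin beta-D-glucopyranoside substrate, citrate/phosphate buffer with taurocholate and tween-20, pH 5.9. Reaction ran 20 min at room temperature; fluorescence (Ex 548/Em 600) gave AC50.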
# Numbers stand for hits; i = inactive; ? = inconclusive; nt = no result given; [ ] = dose if it differs, or a comment.
SMILES,PK Bst,TSHR agonist,HEK293 cAMP cs,GBA mod
COc1cccc(Oc2c(C)oc3c(CN4CCOCC4)c(O)ccc3c2=O)c1,i,i,i,i
c1ccc(-c2noc(-c3ccc4ccccc4c3)n2)nc1,0.16,nt,i,nt
COc1ccccc1CNc1ncnc2c1nnn2Cc1ccccc1,i,?,13µM,i
NS(=O)(=O)c1ccc(C(=O)O)cc1,i,i[11.4 µM],i[11.4 µM],nt
c1ncc(-c2ccoc2)c(NC2CC2)n1,nt,?,4µM,nt
NC(=O)[C@@H]1CCCN1Cc1ccc2c(c1)OCO2,nt,i[11.4 µM],i[11.4 µM],nt
Cc1cc(Br)ccc1OCC(=O)N(Cc1nc(-c2ccccc2)no1)C(C)C,i,?,10µM,i
COc1ccccc1-c1ccc2ncnc(N(C)Cc3ccco3)c2c1,nt,?,3.2µM,nt
COCCCn1cnc2c(c1=O)c1nc3ccccc3nc1n2-c1ccccc1,i,i,i,i
COc1cccc(-c2cncnc2NCc2ccccc2OC)c1,nt,?,25µM,nt
COCCCn1c2nc3ccccc3nc2c2c(=O)n(Cc3ccc(Cl)cc3)cnc21,i,i,i,7.3
c1ccc(-c2noc(-c3ccncc3)n2)nc1,nt,i[11.4 µM],i[11.4 µM],nt
COc1ccc(C2(C)NC(=O)N(Cc3cc(Cl)cc4c3OCOC4)C2=O)cc1OC (stereo unspecified),i,?,16µM,i
COCc1nnc(NC(=O)c2ccc(NC(=O)C(C)C)cc2)s1,i,i,i,0.54
COc1cc2nncc(SCc3ccc(Cl)c(Cl)c3)c2cc1OC,nt,i[11.4 µM],i[11.4 µM],nt
CN(Cc1ccco1)c1ncnc2ccc(-c3ccoc3)cc12,nt,?,16µM,nt
CC[C@H]1CC[C@H]2[C@@H]3CC=C4C[C@H](OC(C)=O)[C@@H](N)C[C@@]4(C)[C@H]3CC[C@@]12C,nt,i[11.4 µM],i[11.4 µM],nt
Cc1ccccc1-c1nc(CN2CCC(C(=O)N3CCC(C(N)=O)CC3)CC2)c(C)o1,nt,i,i[11.4 µM],nt
N=C1C(c2ccc(Br)cc2)=C(O)C2CCc3ccccc3N12 (stereo unspecified),3,?,i,i
O=C(c1cc(-c2ccccc2)nc2ccccc12)N1CCOCC1,nt,nt,i,nt
CCOC(=O)c1ccccc1NC(=O)CSc1nnc(COc2ccccc2)n1CC,i,?,16µM,i
O=c1c(-c2ccccc2)nc2cnc(N3CCNCC3)nc2n1C1CC1,nt,i,i,nt
c1ccc(-c2nc(N3CCCCCC3)nc(-n3ccnc3)n2)cc1,i,4µM,i,?
c1ccc2c(c1)c1ccccc1n2Cn1c2ccccc2c2ccccc21,nt,i[11.4 µM],i[11.4 µM],nt
CCCCCc1nc2c(=O)n(C)c3ccccc3c2o1,nt,?,?,i
SMILES,PK Bst,TSHR agonist,HEK293 cAMP cs,GBA mod
Cc1cccc(CNc2ncnc3ccc(-c4ccccc4C#N)cc23)c1,nt,?,25µM,nt
COc1ccc(COC(=O)N/N=C2/C[C@@H](O)[C@@H](O)[C@@H]3[C@@H]4C(=O)N(C[C@@H]5CCCO5)C(=O)[C@H]4CC[C@@H]23)cc1,nt,i[11.4 µM],i[11.4 µM],nt
CCc1nc(OCCN(CC)CC)c2oc3ccccc3c2n1,i,i,i,i
Cc1onc(-c2ccccc2Cl)c1-c1nc(-c2ccccn2)no1,i,?,32µM,i
COc1ccc(CNc2ncncc2-c2ccoc2)c(OC)c1,nt,?,10µM,nt
COC(=O)c1ccc(NC(=O)CSc2nnc(C)n2-c2ccccc2)cc1,i,i,i,i
CC12C=C(/C=C/c3ccc(Br)cc3)C(C)(C1)C(c1ccc(Br)cc1)CC2=O (stereo unspecified),nt,i[11.4 µM],i[11.4 µM],nt
Clc1ccc(Cn2ncc3c(N4CCCCC4)ncnc32)c(Cl)c1,i,i,i,11
Cn1cccc1C(=O)OCc1cc(Cl)cc2c1OCOC2,i,?,?,12
c1cncc(CNc2ncncc2-c2ccoc2)c1,nt,i,i,nt
C=CCNc1oc(-c2ccc(OCC)cc2)nc1C#N,5.3,i,i,?
O=C(CCc1ccc(O)cc1)c1c(O)cc(O)cc1O[C@@H]1O[C@@H](CO)[C@@H](O)[C@@H](O)[C@H]1O,nt,i,i,nt
CCc1cc2c(nc1CC)CCN(CC/C(C)=N/O[C@@H]1O[C@H](COC(C)=O)[C@H](OC(C)=O)[C@H](OC(C)=O)[C@H]1OC(C)=O)C2,nt,i[11.4 µM],i[11.4 µM],nt
COc1ccc(NC(=O)c2ccco2)c(OC)c1,i,i,i,i
Cc1nonc1NC(=O)CSc1nnc(-c2ccoc2C)n1CC(C)C,i,i,i,i
C[C@H](CCC(=O)NN)[C@@H]1CC[C@@H]2[C@H]3CC[C@H]4C[C@@H](O)CC[C@@]4(C)[C@@H]3CC[C@]21C,nt,i[11.4 µM],i[11.4 µM],nt
CC1CCCC(NC(=O)COC(=O)Cc2cn3ccsc3n2)C1C (stereo unspecified),i,?,32µM,nt
O=S(=O)(O)c1cc(O)c2c(O)c(N=Nc3cccc4ccccc34)c(S(=O)(=O)O)cc2c1,nt,i[11.4 µM],i[11.4 µM],nt
CS(=O)(=O)N(CC(=O)O)c1ccccc1,nt,i,i,nt
CC1=C(C#N)C(c2ccoc2)C(C(=O)OCc2ccccc2)=C(N)S1 (stereo unspecified),i,?,?,12
CN(C)c1ncnc2ccc(-c3ccoc3)cc12,nt,i,i,nt
Cc1cc(N2CCC(C(=O)Nc3ccc(F)cc3)CC2)nc(-c2ccccc2)n1,i,i,i,?
O=C(N=c1nc2ccccn2s1)c1ccccc1,1.1,i[11.4 µM],i,i
CCOC(=O)C1C(=O)CC(C)(O)C(C(=O)OCC)C1/C=C/c1ccccc1 (stereo unspecified),nt,?,5µM,nt
CC(CCc1ccccc1)NC(=O)c1cc2sccc2n1C (stereo unspecified),nt,25µM,i,nt
SMILES,PK Bst,TSHR agonist,HEK293 cAMP cs,GBA mod
Clc1ccc(C(c2nnnn2C2CCCCC2)N(Cc2cccnc2)Cc2ccco2)cc1 (stereo unspecified),i,?,3.2µM,13
CCC(CC)C(=O)NCc1ccc2c(c1)cc(C)n2C,i,?,6.3µM,i
C[C@H](CCC(=O)O)[C@H]1CC[C@]2(C)[C@@H]3C(=O)C[C@H]4C(C)(C)[C@@H](O)CC[C@]4(C)[C@H]3C(=O)C[C@@]12C,nt,i[11.4 µM],i[11.4 µM],nt
c1ccc2sc(SCN(C3CCCCC3)C3CCCCC3)nc2c1,nt,i[11.4 µM],i[11.4 µM],nt
CC1(NC[C@@H](O)COc2cccc3[nH]ccc23)CCC(C(C)(C)NC(=O)CBr)CC1 (stereo partly specified),nt,i,i,nt
COc1ccccc1C(=O)N1CCN(c2nc3cc(C)c(C)cc3cc2C#N)CC1,i,?,13µM,i
COc1ccc(OC)c(N/C(=N\c2nc(C)cc(C)n2)NC(=O)c2ccco2)c1,i,?,25µM,i
COc1ccc(C#CC2C=CC(OC(C)=O)C(COC(C)=O)O2)cc1 (stereo unspecified),nt,i[11.4 µM],i[11.4 µM],nt
c1coc(CNc2ncnc3sc4c(c23)CCCCC4)c1,nt,?,25µM,i
CNc1ncnc2ccc(-c3ccccc3C#N)cc12,nt,i,i,nt
OC1(C(O)(c2ccc(-c3ccccc3)cc2)c2ccc(-c3ccccc3)cc2)CCCCC1,nt,i[11.4 µM],i[11.4 µM],nt
CCn1c(SCC(=O)NCc2ccco2)nc2cccnc21,i,i,i,i
CCc1nc(N2CCC(C)CC2)c2oc3ccccc3c2n1,nt,?,16µM,i
O=C(Nc1ccc2c(c1)OCO2)c1cccc2c1C(=O)N(C1CCCCC1)C2,i,3.2µM,i,nt
CC(=O)Nc1ccc(S(=O)(=O)N2CCN(C(=O)N3CCOCC3)CC2)cc1,3.2,i,i,i
CCc1nc(N(CC)CC)c2oc3ccccc3c2n1,i,?,16µM,i
Oc1ccc(Cc2nccc3cc(O)c(O)cc23)cc1O,nt,i[11.4 µM],i[11.4 µM],nt
